{
  "source": "PubChem BioAssay",
  "note": "Values joined by “and” are separate entries in the source; they are usually repeats but may differ in a detail not shown here. Equal values may be shown once. Active and inactive are the calls of the source.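 The calls were made as follows, unless noted: active = z-score of at least 1.8 in each of two replicates, scored against plate mean and spread of sample wells; inactive = the rest.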",
  "data": [
    {"target": "NAD(+) hydrolase SARM1 (Homo sapiens) (UniProt Q6SZW1)", "sequence (Q6SZW1 whole entry, looked up)": "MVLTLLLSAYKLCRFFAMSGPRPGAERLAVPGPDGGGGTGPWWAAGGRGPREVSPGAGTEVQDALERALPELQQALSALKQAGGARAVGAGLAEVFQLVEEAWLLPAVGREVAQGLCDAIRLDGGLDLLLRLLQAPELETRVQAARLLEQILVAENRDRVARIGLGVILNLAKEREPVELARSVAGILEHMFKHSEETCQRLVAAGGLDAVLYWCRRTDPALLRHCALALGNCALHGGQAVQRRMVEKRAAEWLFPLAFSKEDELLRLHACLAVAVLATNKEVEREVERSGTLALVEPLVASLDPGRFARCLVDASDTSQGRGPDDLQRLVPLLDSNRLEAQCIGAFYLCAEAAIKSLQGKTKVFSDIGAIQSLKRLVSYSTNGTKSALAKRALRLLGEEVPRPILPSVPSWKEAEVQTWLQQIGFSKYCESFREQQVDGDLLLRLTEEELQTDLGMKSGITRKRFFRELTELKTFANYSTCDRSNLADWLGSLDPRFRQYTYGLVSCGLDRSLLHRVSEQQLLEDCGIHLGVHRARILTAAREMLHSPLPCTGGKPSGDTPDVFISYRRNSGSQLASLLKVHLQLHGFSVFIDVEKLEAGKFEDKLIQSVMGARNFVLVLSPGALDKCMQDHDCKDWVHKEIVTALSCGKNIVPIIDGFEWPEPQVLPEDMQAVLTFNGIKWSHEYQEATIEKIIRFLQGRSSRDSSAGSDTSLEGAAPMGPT", "experiment": "blocking NAD cleavage by SARM1 SAM-TIR – cell lysate, NAD-Glo luminescence (AID 1508614;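 active = compound whose remaining NAD level is above about 45 nM, limit read from the data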;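 also: higher remaining NAD means stronger inhibition of SARM1 NADase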)", "details": "SAM-TIR HEK293T lysate NADase, at 1 µM, hits give high values", "values": [
      {"molecule": "N[C@@H](CC(=O)O)C(=O)O", "remaining NAD": "10 nM (inactive)"},
      {"molecule": "NC(N)=NCCC[C@H](N)C(=O)O", "remaining NAD": "10 nM (inactive)"},
      {"molecule": "C(=C\\c1ccccc1)/CN1CCN(C(c2ccccc2)c2ccccc2)CC1", "remaining NAD": "10 nM (inactive)"},
      {"molecule": "N[C@@H](COP(=O)(O)O)C(=O)O", "remaining NAD": "10 nM (inactive)"}
    ]},
    {"system": "not listed separately", "experiment": "galactose survival enhancers in mitochondrial complex I cybrids – cell-based, galactose medium, ATP luminescence, primary screen (AID 1645843);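 also: positive z means more ATP and so rescue of galactose-driven cybrid death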", "details": "complex I mutant cybrid cells, 72 h, hits give high values", "values": [
      {"molecule": "NC1[C@H]2CN(c3nc4c(cc3F)c(=O)c(C(=O)O)cn4-c3ccc(F)cc3F)C[C@@H]12", "note": "(some centres not stated)", "z-score": "2.21 (active)"},
      {"molecule": "COc1ccc(CCN(C)CCCC(C#N)(c2cc(OC)c(OC)c(OC)c2)C(C)C)cc1OC", "note": "(configuration not stated)", "z-score": "-0.635 (inactive)"},
      {"molecule": "N[C@@H](CC(=O)O)C(=O)O", "z-score": "0.255 (inactive)"},
      {"molecule": "C[C@]12CCC(=O)C=C1CC[C@@H]1[C@@H]2CC[C@@]2(C)[C@H]1CC[C@]2(O)C(=O)CO", "z-score": "0.435 (inactive)"},
      {"molecule": "O=c1[nH]c(=O)n([C@H]2C[C@H](O)[C@@H](CO)O2)cc1Br", "z-score": "5.63 (active)"},
      {"molecule": "CC1=C(CC(=O)O)c2cc(F)ccc2/C1=C\\c1ccc(S(C)(=O)=O)cc1", "z-score": "0.795 (inactive)"},
      {"molecule": "CCN1CCc2nc(N)oc2CC1", "z-score": "0.29 (inactive)"},
      {"molecule": "NC(=O)c1cn(Cc2c(F)cccc2F)nn1", "z-score": "0.155 (inactive)"},
      {"molecule": "CSc1ccc(C(=O)c2[nH]c(=O)[nH]c2C)cc1", "z-score": "0.31 (inactive)"},
      {"molecule": "NC(N)=NCCC[C@H](N)C(=O)O", "z-score": "0.285 (inactive)"},
      {"molecule": "O=C1NC(=O)[C@@]2(CCOc3ccc(F)cc32)N1", "z-score": "0.695 (inactive)"},
      {"molecule": "C[N+](C)(C)CCOC(=O)CCC(=O)OCC[N+](C)(C)C", "z-score": "0.34 (inactive) and -0.11 (inactive)"},
      {"molecule": "Cc1nc2c([nH]1)c(=O)n(C)c(=O)n2Cc1ccco1", "z-score": "0.455 (inactive) and 1.9 (inactive)"},
      {"molecule": "OCCN1CCN(CC/C=C2/c3ccccc3Sc3ccc(C(F)(F)F)cc32)CC1", "z-score": "-1.04 (inactive)"},
      {"molecule": "CC(C)(C)c1ccc(C(=O)CCCN2CCC(OC(c3ccccc3)c3ccccc3)CC2)cc1", "z-score": "-0.865 (inactive)"},
      {"molecule": "Nc1cc(=O)[nH]c(N)n1", "z-score": "0.355 (inactive)"},
      {"molecule": "CC(=O)[C@@]1(O)CC[C@H]2[C@@H]3CCC4=CC(=O)CC[C@]4(C)[C@H]3CC[C@@]21C", "z-score": "-0.055 (inactive) and -1.24 (inactive)"},
      {"molecule": "COC(=O)C1=C(C)NC(C)=C(C(=O)OC(C)(C)CN(C)CCC(c2ccccc2)c2ccccc2)C1c1cccc([N+](=O)[O-])c1", "note": "(configuration not stated)", "z-score": "-1.52 (inactive) and -2.66 (inactive)"},
      {"molecule": "CCC(=O)c1ccc2c(c1)N(CCCN(C)C)c1ccccc1S2", "z-score": "-1.19 (inactive)"},
      {"molecule": "OCCN1CCN(CCCN2c3ccccc3C=Cc3ccccc32)CC1", "z-score": "-0.685 (inactive)"},
      {"molecule": "CCNC(=O)N1CCN(CCCC(c2ccc(F)cc2)c2ccc(F)cc2)CC1", "z-score": "-1.42 (inactive)"},
      {"molecule": "C(=C\\c1ccccc1)/CN1CCN(C(c2ccccc2)c2ccccc2)CC1", "z-score": "-0.01 (inactive)"},
      {"molecule": "COC(=O)[C@@H](N)Cc1ccc(O)c(O)c1", "z-score": "-1.02 (inactive)"},
      {"molecule": "CCCCc1ncc(/C=C(\\Cc2cccs2)C(=O)O)n1Cc1ccc(C(=O)O)cc1", "z-score": "0.525 (inactive) and 0.34 (inactive)"},
      {"molecule": "O=C(O)CN(CCOCCOCCN(CC(=O)O)CC(=O)O)CC(=O)O", "z-score": "0.34 (inactive)"},
      {"molecule": "O=C(O)CP(=O)(O)O", "z-score": "1.15 (inactive)"},
      {"molecule": "N[C@@H](COP(=O)(O)O)C(=O)O", "z-score": "0.485 (inactive)"},
      {"molecule": "CCN(CC)CCCN(c1ccccc1)C1Cc2ccccc2C1", "z-score": "-1.11 (inactive)"}
    ]}
  ]
}
